Test results: PubChem BioAssay (NCATS)
Several values for one entry are separate records, joined by “and”; a condition that tells them apart may be missing. Equal values may be shown once. A number with no mark means an inactive call. Activity calls are given as the source filed them. How the calls were made is not given here.

What was measured:
[1] = molecular target: Nuclear receptor subfamily 1 group I member 2 (Rattus norvegicus) (UniProt Q9R1A7); experiment: qHTS assay for small molecule activators of the rat pregnane X receptor (rPXR) signaling pathway (AID 651751); details: rPXR reporter cells, luciferase (One-Glo), 24 h
Sequence of Nuclear receptor subfamily 1 group I member 2 (Rattus norvegicus) (Q9R1A7 whole entry, looked up): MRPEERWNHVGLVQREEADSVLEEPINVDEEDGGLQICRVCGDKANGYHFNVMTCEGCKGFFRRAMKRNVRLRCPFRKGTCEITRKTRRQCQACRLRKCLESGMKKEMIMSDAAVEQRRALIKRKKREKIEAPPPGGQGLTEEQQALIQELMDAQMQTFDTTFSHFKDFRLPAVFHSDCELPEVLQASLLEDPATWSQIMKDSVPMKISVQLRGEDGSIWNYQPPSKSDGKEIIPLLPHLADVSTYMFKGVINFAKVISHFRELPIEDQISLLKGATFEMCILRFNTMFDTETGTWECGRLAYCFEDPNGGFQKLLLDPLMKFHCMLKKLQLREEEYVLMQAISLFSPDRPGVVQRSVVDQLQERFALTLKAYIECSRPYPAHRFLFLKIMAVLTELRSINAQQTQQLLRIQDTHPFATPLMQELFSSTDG

[2] = qHTS assay for small molecule activators of the human pregnane X receptor (PXR) signaling pathway (AID 720659); details: DPX-2 HepG2 CYP3A4-luciferase, 24 h; series mostly up to 92.3 µM
Further: 0% is about no effect.

| SMILES | max response [1] | outcome [2] |
| --- | --- | --- |
| C[C@](N)(Cc1ccc(O)c(O)c1)C(=O)O | -1.2% | inactive |
| NS(=O)(=O)c1cc2c(cc1Cl)NCNS2(=O)=O | -0.0581% and 1.2% | inactive |
| Cn1cnc2c1c(=O)[nH]c(=O)n2C | 2.94% | – |
| CC#C[C@]1(O)CC[C@H]2[C@@H]3CCC4=CC(=O)CCC4=C3[C@@H](c3ccc(N(C)C)cc3)C[C@@]21C | – | inactive |
| O=c1c(-c2ccc(O)cc2)coc2cc(O)cc(O)c12 | -0.208% and 4.35% | – |
| Cc1cn([C@H]2C[C@H](N=[N+]=[N-])[C@@H](CO)O2)c(=O)[nH]c1=O | -4.33% and 1.62% | – |
| COc1ccc2c(c1)c(CC(=O)O)c(C)n2C(=O)c1ccc(Cl)cc1 | -2.59% and -3.57% | inactive |
| CC(C)Cc1ccc(C(C)C(=O)O)cc1 (stereo unspecified) | – | inactive |
| O=c1[nH]cc(F)c(=O)[nH]1 | – | inactive |
| Cn1c(=O)c2[nH]cnc2n(C)c1=O | 5.46% | inactive |
| CN(Cc1cnc2nc(N)nc(N)c2n1)c1ccc(C(=O)N[C@@H](CCC(=O)O)C(=O)O)cc1 | -4.55% | inactive |
| Cn1c(=O)c2c(ncn2C)n(C)c1=O | 0.943% and 1.54% | inactive |
| CCC1(c2ccccc2)C(=O)NCNC1=O | – | inactive |
| O=C(Nc1ccc([N+](=O)[O-])cc1Cl)c1cc(Cl)ccc1O | -12.4% | inactive |
